The structures appear in SMILES notation. Compounds without any hit were thinned out: in the full panel of roughly 83,000, 20% have a hit.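 Note: values are percent growth. 100 is the growth of untreated cells, values between 100 and 0 indicate rising inhibition; between -100 and 0 indicates cell death.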 Unmarked numbers belong to inactive results. Active and inactive are the calls of the source. The calls were made as follows: active = growth percent below 10; inactive = the rest.

The test system of this assay is COLO 205 colon. The assay can be described thus: NCI-60 one-dose screen, 48 h (100 = growth as untreated, 0 = no growth, -100 = all killed). To be noted: 10 µM unless noted.
With `Cc1ccc(C(=O)Nc2cc(-n3cnc(F)c3)cc(C(F)(F)F)c2)cc1C#Cc1cnc2cccnn12`, the growth was 68.5%.
For `O=C(N/N=C/c1ccc(-c2cccc([N+](=O)[O-])c2)s1)c1[nH]c2ccc(Br)cc2c1-c1ccccc1`, the growth is 97.7%.
For `Nc1cc2ccccc2c(=O)n1NC(=O)c1ccccc1`, the growth is 111%.
As to `C[C@@H]1[C@H]2C[C@@H](C[C@H]1NCc1nc3ccccc3n1C1CCCCCC1)C2(C)C`, the growth was 58.7%.
As for `COc1cc2cc(C(=O)N3C[C@@H](CCl)c4c3cc(OC(=O)N(CCC(=O)N3CCN(C)CC3)[C@H]3CCSSC3)c3ccccc43)[nH]c2c(OC)c1OC`, the growth was -65.7% (active).
In the case of `Cc1cn(-c2cc(NC(=O)c3ccc(C)c(-n4cc(-c5cnc6cccnn56)nn4)c3)cc(C(F)(F)F)c2)cn1`, the growth is 31%.
As for `Cn1cc(-c2cc(N)n3nc(-c4c[nH]c5ccc(F)cc45)cc3n2)c2cccnc21`, the figure is -79.1% (active); as for `FC(F)(F)c1cc2c(Cl)ncnc2n1CCN1CCOCC1`, 79.5%.
`CCOC(=O)/C(F)=C/C1CC1C1CCN(C(=O)OC(C)(C)C)CC1` (stereo not drawn): the growth was 72.4%.
As for `O=C(Nc1ccc(-c2ccc3c(c2)NC(=O)/C3=C\c2ccc[nH]2)cc1)Nc1cccc(Cl)c1`, the figure is -58.6% (active); as for `O=Cc1cncc(-c2ccc3ncnc(N4CCc5cc(F)c(Cl)cc54)c3c2)c1`, 99.7%.
In the case of `Fc1ccc(F)c(CNc2nc(SCCN3CCOCC3)nc3c2cnn3CC(Cl)c2ccc(Br)cc2)c1` (stereo not drawn), the growth was -57% (active).
For `Cc1nc(N)ncc1-c1ccc2ncnc(N3CCc4cc(F)c(Cl)cc43)c2c1`, the growth was 81.5%.
Take `O=C(Cn1c(/C=C/c2ccc([N+](=O)[O-])cc2)nc2ccccc2c1=O)Nc1ccccc1`: the growth was 67.2%.
Turning to `Nc1nc2cc(-c3ccc4ncnc(NCc5ccccc5)c4c3)ccc2o1`, the growth was 52.9%.
Regarding `COc1ccc(-c2nc3ccc(-c4nnc(SCc5ccccc5)o4)cc3[nH]2)cc1`, the growth was 44.6%.
Consider `O=C(OCCOCCO)N(c1cccc(Br)c1)c1nc(SCCN2CCOCC2)nc2c1cnn2CC(Cl)c1ccc(Br)cc1` (stereo not drawn), for which the growth is -42.3% (active).
For the molecule `Oc1ccc(Cl)c(Nc2nc(SCCN3CCOCC3)nc3c2cnn3CC(Cl)c2ccc(Br)cc2)c1` (stereo not drawn), the growth was 106%.
As to `O=C1/C(=C/C=C/c2ccco2)SC(=S)N1CC(=S)C1C=CS(=O)(=O)C1` (stereo not drawn), the growth was 76%.
To `COC(=O)c1cc(C(=O)CBr)n2c1ccc1c3ccccc3ccc12` belongs 38.7%; to `Cc1ccc(-c2cc(C(=O)N=Nc3c(O)[nH]c4ccc(F)cc34)c3ccccc3n2)cc1`, 73.9%; to `Nc1cc(-c2c[nH]c3ccc(F)cc23)nc2cc(-c3c[nH]c4ccccc34)nn12`, -88.8% (active).
As for `COc1cc(NC(=O)CSc2nnc(-c3ccc(-c4nc5ccc(Cl)cc5[nH]4)cc3)o2)cc(OC)c1OC`, the growth was 74.2%.
To `COc1ccc(C(=O)NNC(=O)CSc2nc3sc4c(c3c(=O)n2-c2ccc(Cl)cc2)CCCC4)cc1` belongs 118%; to `CN(CCSSCCN1CCOCC1)C(=O)Oc1cc2c(c3ccccc13)[C@H](CCl)CN2C(=O)c1cc2cc(OCCCN3CCC3)ccc2[nH]1`, -74% (active).
With `O=C(Cc1c(-c2ccccc2[N+](=O)[O-])n(-c2ncnc3c2c(-c2ccccc2)c(-c2ccccc2)n3Cc2ccccc2)[nH]c1=O)c1ccc(Cl)c(Cl)c1`, the growth was 43.1%.
With `O=C(c1ccc(Cl)cc1)C1[C@H](c2ccccc2Cl)[C@@H](c2ccccc2)NC12C(=O)Nc1ccc(Br)cc12` (stereo partly drawn), the growth was -83.3% (active).
For the molecule `Cc1cccc(-c2ccccc2Oc2ccc3nnc(Cl)n3n2)c1`, the growth was 127%.
As to `CCC1(OC(=O)c2ccccc2SSCCOC(=O)CCCCC2SCC3NC(=O)NC32)C(=O)OCc2c1cc1n(c2=O)Cc2cc3ccccc3nc2-1` (stereo not drawn), the growth was 79.3%.
In the case of `COc1ccc(/C=C/c2nc3ccccc3n3c(-c4cccc([N+](=O)[O-])c4)nnc23)cc1`, the growth is -70% (active).
With `Cc1ccc(C(=O)Nc2cc(-c3ccncc3)cc(C(F)(F)F)c2)cc1C#Cc1cnc2cccnn12`, the growth is 32.3%.
As for `COc1ccc(N=Nc2c(N)nn3c(N)c(C#N)c(-c4ccccc4)nc23)cc1`, the growth was 80.8%.
In the case of `N#Cc1ccc(C(=O)NNC(=O)CSc2nc3sc4c(c3c(=O)n2-c2ccc(Cl)cc2)CCCC4)cc1`, the growth is 110%.
